Results filed as inconclusive are left out. Active and inactive are the calls of the source. Unless noted, calls follow the shape of the dose curve; as a rule, active = well fitted inhibition curve with a large enough effect; inconclusive = small, poorly fitted or top-dose-only effect; inactive = flat fitted curve, though single readings scatter.
test: S16 Schwann cell PMP22 intronic element beta-lactamase assay (AID 624044; calls by dose curve;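 also: 0% = DMSO and -100% = potassium clavulanate positive control; nearly all actives have a fitted effect of over 15% in size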); settings: S16 rat Schwann cells, PMP22 element beta-lactamase FRET, 24 h; ratio activity, negative = inhibition: at 38.3 µM (top of the series)
Summary of the method: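 Beta-lactamase reporter under a PMP22 intronic regulatory element in stable S16 rat Schwann cells; 24 h compound exposure. 460 nm blue signal normalized between DMSO (0%) and potassium clavulanate, with 535 nm FRET tracking viability; curves classed by r2 and response.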

Compound | Potency
C[C@H](N)Cc1ccccc1 | inactive
C[C@]12C=CC(=O)C=C1CC[C@@H]1C2CC[C@]2(C)OC(=O)CCC12 (stereo partly specified) | inactive
OCC(O)[C@H]1O[C@@H]2O[C@H](C(Cl)(Cl)Cl)O[C@@H]2[C@H]1O (stereo partly specified) | inactive
CC1(C)[C@@H](C=C(Cl)Cl)[C@@H]1C(=O)OCc1c(F)c(F)cc(F)c1F | inactive
CC1OC(O[C@H]2C[C@@H](O)[C@]3(CO)[C@@H]4C(CC[C@]3(O)C2)[C@@]2(O)CC[C@H](C3=CC(=O)OC3)[C@@]2(C)C[C@H]4O)C(O)C(O)C1O (stereo partly specified) | inactive
O=[N+]([O-])OC1CO[C@H]2C(O[N+](=O)[O-])COC12 (stereo partly specified) | inactive
CCOC(=O)/C=C(C)/C=C/CC(C)CCCC(C)C (stereo unspecified) | inactive
[S]=[Sb][S][Sb]=[S] | inactive
CN1C2CCC1C(C(=O)O)C(OC(=O)c1ccccc1)C2 (stereo unspecified) | inactive
C[C@@H]1CC[C@H]2[C@@H](C)C(=O)O[C@@H]3OC4(C)CC[C@@H]1C32OO4 (stereo partly specified) | inactive
Cc1ccc2c(c1)[C@@H]1CN(C)CC[C@H]1N2 | inactive
Nc1nc(O)c(-c2ccccc2)o1 | inactive
C=CC[N+]1(C)CCC23c4c5ccc(O)c4O[C@H]2C(=O)CC[C@@]3(O)C1C5 (stereo partly specified) | inactive
OC[C@@H](O)[C@H]1O[C@@H]2OC(C(Cl)(Cl)Cl)O[C@H]2[C@H]1O (stereo partly specified) | inactive
CCCCCCC(=O)O[C@H]1CC[C@H]2[C@@H]3CCC4CC(=O)C=C(C)[C@]4(C)[C@H]3CC[C@]12C (stereo partly specified) | inactive
CCCN1CCCC2Cc3nc(N)ncc3CC21 (stereo unspecified) | inactive
COc1ccc2c3c1O[C@H]1[C@@H](O)C=C[C@H]4C(C2)NCCC341 (stereo partly specified) | inactive

test: qHTS profiling for inhibitors of Plasmodium falciparum proliferation (AID 504749);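 also: 0% = DMSO vehicle and full inhibition = artemisinin control; nearly all actives have a fitted effect of over 60% in size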; settings: P. falciparum in erythrocytes, SYBR Green DNA, 72 h; at 28.7 µM (top of the series); parasite line A
Summary of the method: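 Quantitative HTS: compounds pinned into medium, infected erythrocytes added (0.3% parasitemia, 2.5% hematocrit), 72 h culture at 37 C under 5% CO2. Saponin/Triton lysis with SYBR Green I, overnight RT, then fluorescence read.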

Compound | activity, negative = inhibition
C[C@H](N)Cc1ccccc1 | -1.91% (inactive)
C[C@]12C=CC(=O)C=C1CC[C@@H]1C2CC[C@]2(C)OC(=O)CCC12 (stereo partly specified) | 2.99% (inactive)
OCC(O)[C@H]1O[C@@H]2O[C@H](C(Cl)(Cl)Cl)O[C@@H]2[C@H]1O (stereo partly specified) | 8.92% (inactive)
CC1(C)[C@@H](C=C(Cl)Cl)[C@@H]1C(=O)OCc1c(F)c(F)cc(F)c1F | 3.24% (inactive)
C=C1Nc2ccccc2C(=O)N1c1ccccc1C | -20.1% (inactive)
CC1OC(O[C@H]2C[C@@H](O)[C@]3(CO)[C@@H]4C(CC[C@]3(O)C2)[C@@]2(O)CC[C@H](C3=CC(=O)OC3)[C@@]2(C)C[C@H]4O)C(O)C(O)C1O (stereo partly specified) | -8.52% (inactive)
O=[N+]([O-])OC1CO[C@H]2C(O[N+](=O)[O-])COC12 (stereo partly specified) | -2.15% (inactive)
CCOC(=O)/C=C(C)/C=C/CC(C)CCCC(C)C (stereo unspecified) | -0.0375% (inactive)
[S]=[Sb][S][Sb]=[S] | 8.49% (inactive)
CN1C2CCC1C(C(=O)O)C(OC(=O)c1ccccc1)C2 (stereo unspecified) | 9.89% (inactive)
Cc1ccc2c(c1)[C@@H]1CN(C)CC[C@H]1N2 | 6.31% (inactive)
Nc1nc(O)c(-c2ccccc2)o1 | 12.1% (inactive)
C=CC[N+]1(C)CCC23c4c5ccc(O)c4O[C@H]2C(=O)CC[C@@]3(O)C1C5 (stereo partly specified) | 14% (inactive)
OC[C@@H](O)[C@H]1O[C@@H]2OC(C(Cl)(Cl)Cl)O[C@H]2[C@H]1O (stereo partly specified) | 8.29% (inactive)
CCCCCCC(=O)O[C@H]1CC[C@H]2[C@@H]3CCC4CC(=O)C=C(C)[C@]4(C)[C@H]3CC[C@]12C (stereo partly specified) | -7.1% (inactive)
Cc1cc(C)cc(C(=O)OC2CC3CCC(C2)N3C)c1 (stereo unspecified) | -5.04% (inactive)
CCCN1CCCC2Cc3nc(N)ncc3CC21 (stereo unspecified) | 2.28% (inactive)
COc1ccc2c3c1O[C@H]1[C@@H](O)C=C[C@H]4C(C2)NCCC341 (stereo partly specified) | 7.6% (inactive)
CCCCCC(O)C1C(=O)OC(C)C(O)\C=C/C=C\C=C/C=C\C=C(\C)C(O)C(O)C(O)CC(O)CC(O)CC(O)CC(O)CC1O (stereo unspecified) | 11.9% (inactive)
